# TLR9-MyD88 inh = inhibitors of human TLR9-MyD88 binding; Q9NR96+Q99836; CHO BLA complementation TLR9-MyD88, CCF4 FRET ratio; inhibition, % at 4.98 µM; 0.21% of 340,000 active;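 active = inhibition above the mean over all tested compounds plus 3 SD, cut at about 21% in these data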;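 note: 0% = DMSO only wells and 100% = clavulanate BLA inhibitor control wells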
# TLR4 MyD88 comp = TLR4-MyD88 interaction inhibition in cells; O00206+Q99836; HeLa CL3-4 TLR4/MyD88 BLA complementation, FRET ratio; inhibition, % at 8.4 µM; 0.18% of 200,000 active; AID 861; in the data active = inhibition above about 25%;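 note: 0% = vehicle and 100% = reference inhibitor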
# NOD2 RIPK2 PPI = inhibitors of human NOD2-RIPK2 interaction. inhibition, % at 4.98 µM. CHO BLA complementation NOD2-RIPK2, CCF4 ratio. 0.38% of 360,000 active. AID 624267; in the data active = inhibition above about 21%;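 note: 0% = vehicle only and 100% = reference blocker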
# m5-HT2A agonist = agonists of mouse serotonin 5-HT2A receptor (HTR2A); P35363; CHO-K1 mHTR2A beta-arrestin complementation, luminescence; percent of 30 µM serotonin response; activation, % at 7.6 µM; 0.66% of 360,000 active; AID 624169;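 active = activation above a run cutoff, the mean activation of all tested compounds plus 3 SD, cut at about 14% in these data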;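 note: 0% = plate median of compound wells and 100% = 30 µM serotonin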
# Rtt109 Vps75 = inhibitors of Candida albicans Rtt109/Vps75 histone acetyltransferase; purified Rtt109/Vps75, ThioGlo CoA-SH fluorescence, 4 h; inhibition, % at 34.9 µM; Q5AAJ8; 0.16% of 330,000 active;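 active = inhibition of at least 50% in every replicate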
# LANA-H2B inh = blocks KSHV LANA binding to histone H2A/H2B; Q9QR71; cell-free LANA-H2A/H2B peptide, fluorescence polarization; inhibition, % (concentration not given with the values); 0.6% of 320,000 active; in the data active = inhibition mostly above about 10%, no sharp cut-off; inactive = mostly below about 6.7%
# TLR4-MyD88 conf = TLR4-MyD88 interaction inhibition confirmed; shares compounds with TLR4 MyD88 comp; HeLa CL3-4 BLA complementation, CCF4 FRET ratio; inhibition, % at 8.4 µM; 50% of 350 active;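 active = mean inhibition across three repeat runs above about 25% carried over from the earlier screen, limit read from the data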;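 note: plate controls were DMSO only for no effect and clavulanic acid blocking BLA at full dose for full effect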
# BLA inh HeLa = beta-lactamase inhibition flagged in TLR4-MyD88 counter-screen; 63% of 350 active; inhibition, % at 8.4 µM; shares compounds with TLR4 MyD88 comp; HeLa BLA reporter, CCF4 FRET ratio; AID 1237;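 active = mean inhibition over three repeats above about 26% taken from the earlier screen, limit read from the data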;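 note: HeLa cells stably expressing beta-lactamase reporter as counterscreen for TLR4-MyD88 inhibitors; 0% = DMSO and 100% = clavulanic acid full inhibition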
# TLR9-MyD88 cf = confirmation of human TLR9-MyD88 binding inhibitors | inhibition, % at 4.98 µM | AID 540250 | CHO TLR9/MyD88 BLA complementation, CCF4 FRET ratio | shares compounds with TLR9-MyD88 inh | 51% of 680 active;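 active = mean inhibition across three repeats above about 21% taken from the earlier screen, limit read from the data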;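 note: blue over green emission ratio reports constitutive TLR9 MyD88 association via BLA complementation; 0% = DMSO vehicle wells and 100% = clavulanate BLA inhibitor wells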
# BLA counter-1 = non-selective beta-lactamase inhibitors in TLR9-MyD88 counter-screen. shares compounds with TLR9-MyD88 inh. CHO-BLA cells, CCF4 FRET ratio, BLA reporter. inhibition, % at 4.98 µM. 7% of 680 active. AID 540251;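 active = mean inhibition above a 50% cutoff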;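 note: counterscreen of TLR9-MyD88 hits on CMV-driven BLA in CHO-K1 cells; 0% = DMSO alone and 100% = clavulanate blocking BLA; higher means less blue over green ratio so more BLA blockade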
# TLR9 CHO tox = CHO cell toxicity counter-screen for TLR9-MyD88 inhibitors; AID 588336; TLR9-MyD88 CHO cells cytotoxicity, luminescence; inhibition, % at 4.98 µM; shares compounds with TLR9-MyD88 inh; 39% of 680 active; in the data active = inhibition above about 11%
# NOD2-RIPK2 conf = confirmation of human NOD2-RIPK2 interaction inhibitors. CHO cells, NOD2-RIPK2 BLA complementation, CCF4 FRET. inhibition, % at 4.98 µM. AID 624370. 70% of 1,200 active. shares compounds with NOD2 RIPK2 PPI;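 active = mean inhibition across replicates above a set limit taken from the earlier primary screen, cut at about 21% in these data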;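 note: 0% = DMSO-only wells and the high end = clavulanate BLA-blocked wells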
# BLA counter-2 = counter-screen for NOD2-RIPK2 interaction inhibitors: BLA reporter. CHO BLA reporter, CCF4 FRET ratio, counterscreen. inhibition, % at 4.98 µM. AID 624371. 57% of 1,200 active. shares compounds with NOD2 RIPK2 PPI;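 active = mean inhibition above the low-control mean inhibition plus three low-control SD, cut at about 11% in these data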;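 note: 0% = DMSO only wells and 100% = clavulanate high control wells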
# The depositor's hits bear a star; i = inactive; / = no result shown. In the library only some 1.8% were active in any assay of this set; here they are far more common.
SMILES,TLR9-MyD88 inh,TLR4 MyD88 comp,NOD2 RIPK2 PPI,m5-HT2A agonist,Rtt109 Vps75,LANA-H2B inh,TLR4-MyD88 conf,BLA inh HeLa,TLR9-MyD88 cf,BLA counter-1,TLR9 CHO tox,NOD2-RIPK2 conf,BLA counter-2
COc1cc(/C=C(/C#N)c2nc3ccccc3[nH]2)ccc1OCC(=O)Nc1ccccc1C,-3,83*,-9,6,-8,12,80*,107*,/,/,/,/,/
O=C(C1=NN(c2ccccc2)C2C(=O)N(c3ccccc3Cl)C(=O)C12)c1ccccc1 (stereo unspecified),28*,38*,42*,3,-11,5,21,27*,17,16,-3,47*,48*
Cc1ccc(-n2ncc(Br)c(Br)c2=O)cc1,24*,27*,32*,-2,-6,/,22,8,27*,18,101*,45*,8
Cc1ccc(S(=O)(=O)N2CCOCC2)cc1NC(=O)COC(=O)c1ccc2c(c1)OCO2,-8,1,-11,-3,-19,2,/,/,/,/,/,/,/
CCOc1ccc(/C=C/[N+](=O)[O-])c2ccccc12,14,27*,58*,-5,-1,3,22,-24,/,/,/,91*,7
CC(C)CNC(=O)COC(=O)c1c2c(nc3ccccc13)/C(=C/c1cccs1)CC2,32*,45*,38*,1,-7,1,43*,71*,41*,49,9,65*,73*
CN(C)c1nc(OCCOC(=O)COc2ccc(Cl)cc2Cl)nc(N(C)C)n1,4,2,3,3,-5,4,/,/,/,/,/,/,/
COCCN(CC(=O)NC1CCCCC1)C(=O)/C=C/C(=O)c1ccc(OC)cc1O,21,31*,50*,-5,-5,/,27*,-8,/,/,/,91*,12*
COC(=O)[C@@]1(Sc2ccc(C)cc2)CC(=O)N[C@@H]1c1ccco1,/,/,-10,-1,/,/,/,/,/,/,/,/,/
COc1ccc(-c2ccc3c(N)c(C(=O)c4cccc(OC)c4)sc3n2)cc1,12,31*,25*,0,-7,3,28*,57*,/,/,/,45*,56*
O=C(/C=N/O)Nc1ccc2sc3ccccc3c2c1,34*,/,21*,1,1,2,/,/,8,6,3,20,15*
COc1ccc(C2=CC(c3ccc(Cl)cc3)n3cnnc3N2)cc1OC (stereo unspecified),50*,39*,47*,1,i,-1,26*,49*,-4,1,6,2,-8
Cn1nc(C(=O)Nc2ccc(S(=O)(=O)N3CCOCC3)cc2)c2ccccc2c1=O,8,-10,0,3,13,3,/,/,/,/,/,/,/
Cc1nc(C)n(CCNC(=O)c2ccco2)n1,0,/,7,0,-8,0,/,/,/,/,/,/,/
Nc1c(-c2cccc([N+](=O)[O-])c2)nc2ccccn12,-8,-2,-16,2,-1,-1,/,/,/,/,/,/,/
O=[N+]([O-])c1ccc(N/N=C\c2cccn2-c2ccccc2)nc1,34*,41*,46*,-9,2,2,40*,62*,-14,29,9,52*,54*
CCC(=O)N(C)C[C@H]1Oc2ncc(C#Cc3ccncc3)cc2C(=O)N([C@@H](C)CO)C[C@@H]1C,-2,/,-3,-1,/,/,/,/,/,/,/,/,/
Nc1c(C(=O)Nc2ccccc2)sc2nc(-c3ccco3)ccc12,16,0,2,-2,-18,-6,/,/,/,/,/,/,/
CN(Cc1cccc(Cl)c1Cl)C(=O)CCNC(=O)c1ccco1,-10,/,6,-5,-4,1,/,/,/,/,/,/,/
COc1ccc(CC2=CC(=O)c3ccccc3C2=O)cc1,24*,/,63*,-10,3,-1,/,/,8,-8,84*,48*,-9
CCC(=O)OCCNc1cc(Sc2nc3ccccc3[nH]2)c2nonc2c1[N+](=O)[O-],56*,29*,80*,-2,4,-4,20,-10,/,/,/,93*,48*
CCC(=O)Nc1nc2n(n1)C(c1ccc(OC)cc1)C=C(c1ccccc1)N2 (stereo unspecified),/,14,/,/,/,3,/,/,/,/,/,/,/
COc1cccc(-c2nnc(NC(=O)c3ccc4ncsc4c3)o2)c1,2,-9,0,-2,5,-1,/,/,/,/,/,/,/
Nc1ccc2c(C(F)(F)F)cc(=O)oc2c1,55*,49*,51*,2,i,4,41*,66*,36*,41,-1,64*,68*
CNC(=S)N/N=C1\C(=O)c2cccc3cccc1c23,11,-5,-10,10,-3,2,/,/,/,/,/,/,/
SMILES,TLR9-MyD88 inh,TLR4 MyD88 comp,NOD2 RIPK2 PPI,m5-HT2A agonist,Rtt109 Vps75,LANA-H2B inh,TLR4-MyD88 conf,BLA inh HeLa,TLR9-MyD88 cf,BLA counter-1,TLR9 CHO tox,NOD2-RIPK2 conf,BLA counter-2
COc1ccc(C2C=C(c3cccs3)Nc3nc(CCCO)nn32)cc1 (stereo unspecified),/,32*,/,/,/,74*,33*,56*,/,/,/,/,/
C1=C(c2ccccc2)Nc2ncnn2C1c1ccccc1 (stereo unspecified),25*,/,35*,3,-391,1,/,/,11,12,1,1,5
CCCCCCn1c(=O)[nH]c2nc3cc(N)c(C)cc3nc2c1=O,32*,28*,42*,-7,-7,/,18,43*,20,19,-5,45*,49*
Oc1c(Cl)cc(Cl)cc1/C=C/c1ccc2cccc(O)c2n1,27*,34*,37*,-3,3,-1,19,43*,20,18,-8,47*,54*
CCCNC(=O)c1cc(C2CCCCN2C(=O)OCC(C)C)on1 (stereo unspecified),/,/,-2,3,/,/,/,/,/,/,/,/,/
CCc1ccc(Nc2n[n+](-c3ccccc3)c(-c3c(Cl)cccc3Cl)s2)cc1,80*,/,68*,-18,12,0,/,/,43*,45,29*,75*,63*
CCOC(=O)c1c(/N=C/c2ccc(OC)cc2O)sc2c1CCN(C)C2,2,/,-2,1,8,7,/,/,/,/,/,/,/

# Compound activity as filed in PubChem BioAssay.
